“And” between values parts separate entries of the source, which are not always exact repeats. Equal entries are not always repeated. In all, about 650,000 compounds went through this assay and about 6,800 (1%) were called active. No stated cut-off is given here; in the data, active means activation above about 4.9%; inactive means the rest. For the sample, actives were picked, then their nearest neighbours and some compounds at random. Some structures have more than one record in an assay (separate samples or runs), and their calls can disagree.
Each compound was assayed against G-protein coupled receptor 151 (Homo sapiens) (UniProt Q8TDV0) (assay: activators of human GPR151, primary screen, cell-based, PathHunter beta-arrestin, luminescence (AID 1508602;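 further: 0% = median of compound wells and 100% = cells with positive control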)). Conditions: PathHunter beta-arrestin GPR151 cells, at 11.2 µM, stronger effect = higher value.
Sequence of G-protein coupled receptor 151 (Homo sapiens) (Q8TDV0 whole entry, looked up): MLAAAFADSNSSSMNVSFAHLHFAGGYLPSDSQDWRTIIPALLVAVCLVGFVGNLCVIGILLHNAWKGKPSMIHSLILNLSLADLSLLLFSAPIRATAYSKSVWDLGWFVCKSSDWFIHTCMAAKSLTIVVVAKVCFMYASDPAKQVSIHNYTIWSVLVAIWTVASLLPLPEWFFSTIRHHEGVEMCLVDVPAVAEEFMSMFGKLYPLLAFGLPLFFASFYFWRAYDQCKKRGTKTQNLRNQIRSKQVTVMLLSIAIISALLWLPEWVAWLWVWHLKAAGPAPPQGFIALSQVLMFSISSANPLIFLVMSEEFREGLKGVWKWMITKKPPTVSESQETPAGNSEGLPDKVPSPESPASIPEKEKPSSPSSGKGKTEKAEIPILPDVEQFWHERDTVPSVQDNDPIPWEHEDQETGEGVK
`O=C(NCc1nc2ccccc2[nH]1)c1ccc2nc(-c3ccccc3)sc2c1` was tested, and the activation was -1.41% (inactive).
`CC1CCCCN1C(=O)c1cc2c(=O)n(C)c3ccccc3c2s1` (stereo not given) was tested, and the activation was 5.42% (active).
In the case of `COCCN1C(=O)c2ccc(C(=O)Nc3ccc(C(=O)O)cc3)cc2C1=O`, the activation is reported as -0.197% (inactive).
With `O=C(c1cc(=O)oc2cc(OCc3ccccc3)ccc12)N1CCN(c2ccccn2)CC1` the activation was -0.0035% (inactive).
`Cc1ccc(CN2CCOCC2)c(C)c1` was tested, and the activation was 0.704% (inactive).
For `COC(=O)c1cc(NC(=O)C2C3C=CC(C3)C2C(=O)O)cc(C(=O)OC)c1` (stereo not given), the activation was -0.454% (inactive).
In the case of `O=C1CCCC2=C1C(c1ccccc1[N+](=O)[O-])c1c([nH]c(=O)[nH]c1=O)N2` (stereo not given), the activation is reported as -0.211% (inactive).
For `CC(C)(C)c1ccc(S(=O)(=O)ON2C(=O)c3ccccc3C2=O)cc1`, the activation was 3.8% (inactive).
In the case of `CN(C)c1ccc(NC(=O)c2ccc([N+](=O)[O-])cc2)c2ccccc12`, the activation is reported as 2.25% (inactive).
With `O=C(Nc1cccc(N2CCC(NCC3COc4ccccc4O3)CC2)c1)c1cccnc1` (stereo not given) the activation was 0.419% (inactive).
For `CCc1c(C(=O)N2CCN(c3cccc(Cl)c3)CC2)[nH]c(C)c1C(C)=O`, the activation was 4.26% (inactive).
`CCCCCCOC(=O)c1ccc(-c2ccc(-c3ccc(C(=O)OCCCCCC)cc3)cc2)cc1` was tested, and the activation was -1.7% (inactive).
For `COc1ccccc1C(=O)N1CCNC(=O)C1CC(=O)Nc1ccc(Cl)cc1` (stereo not given), the activation was -1.89% (inactive).
With `COC(=O)Cc1ccc(NC(=S)N2CCC(C(N)=O)CC2)cc1` the activation was -0.283% (inactive).
For `Cc1nc(N2CCN(C)CC2)c2c(C)c(C(=O)NC3CCCCC3)sc2n1`, the activation was 0.833% (inactive).
`CCOC(=O)Cn1c(CNC(=O)c2ccco2)nc2ccccc21` was tested, and the activation was -1.37% (inactive).
With `O=C(Cn1c(=O)n(Cc2cccs2)c(=O)c2cccnc21)Nc1ccc(F)cc1` the activation was 5.75% (active).
In the case of `CSc1nc2sccn2c(=O)c1C(=O)NC(C)CO` (stereo not given), the activation is reported as -0.408% (inactive).
For `COc1nc(Nc2ccccc2)nc(-c2c(C)noc2C)n1`, the activation was 5.15% (active).
With `NC(=S)N/N=C/c1ccc([N+](=O)[O-])cc1` the activation was -0.328% (inactive) and 5.02% (active).
With `CCC[C@@H]1NC(=O)[C@@H]2C[C@H](NCc3nc(-c4ccc(F)cc4)cs3)CN2C1=O` the activation was 5.66% (active).
In the case of `CCOC(=O)COc1cccc2c(=O)n(CC(=O)Nc3cccc(Cl)c3)ccc12`, the activation is reported as -0.932% (inactive).
In the case of `O=C(NC1CCN(Cc2ccccc2)CC1)c1ccc(-c2ccccc2)s1`, the activation is reported as 0.522% (inactive).
In the case of `COCCn1nnnc1C(c1cc2c(C)cc(C)cc2[nH]c1=O)N1CCCC(C)C1` (stereo not given), the activation is reported as 0.229% (inactive).
In the case of `CC(C)CC(C(=O)Nc1cccc([N+](=O)[O-])c1)N1C(=O)c2ccccc2C1=O` (stereo not given), the activation is reported as 15.7% (active).
With `Cc1ccc(Nc2cc(C)nc3nncn23)cc1` the activation was -0.458% (inactive).
`Cc1ccc(-c2cnn3ccc(NCc4cccnc4)nc23)cc1C` was tested, and the activation was -1.12% (inactive).
`CC1CCN(CCCNc2nc(=S)[nH]c3ccccc23)CC1` was tested, and the activation was -3.01% (inactive).
For `CCc1ccc(S(=O)(=O)NCCOc2cc(N3CCOCC3)ncn2)cc1`, the activation was 5.88% (active).
For `O=C(O)c1cccc(-n2[nH]c(=O)ccc2=O)c1`, the activation was -1.37% (inactive).
With `Fc1ccc(Nc2nc3ccccc3n3cnnc23)cc1` the activation was -0.0284% (inactive).
`COc1ccc(NC(=O)Cn2c(=O)n(-c3ccc(F)cc3)c(=O)c3sccc32)cc1` was tested, and the activation was -0.363% (inactive).
For `O=C(NCC1OCCCN1S(=O)(=O)c1ccccc1)C(=O)NC1CC1` (stereo not given), the activation was 0.198% (inactive).
In the case of `CCC(=O)Nc1cc(-c2ccco2)nn1-c1nc(CC)cc(=O)[nH]1`, the activation is reported as -0.772% (inactive).
For `O=C(CCn1nnc2ccccc21)N/N=C/c1ccc2ccccc2c1`, the activation was -0.0304% (inactive).
`Cc1sc2ncnc(SC3CCCCN(C(=O)c4ccc(F)cc4)C3=O)c2c1C` (stereo not given) was tested, and the activation was 2.61% (inactive).
For `CCCOC(=O)C1=C(C)NC(=O)NC1c1ccc(Br)cc1` (stereo not given), the activation was 9.45% (active).
For `CCOc1ccc(S(=O)(=O)N2CCN(c3ncccn3)CC2)c2cccnc12`, the activation was 3.78% (inactive).
In the case of `O=C(O)C1CC=C(Cl)CC1C(=O)Nc1cccc([N+](=O)[O-])c1` (stereo not given), the activation is reported as -0.78% (inactive).
With `CC(C)CC(C(=O)Nc1ccc([N+](=O)[O-])cc1)N1C(=O)c2ccccc2C1=O` (stereo not given) the activation was 2.66% (inactive).
For `COc1ccc(/C=N/N=C2/NC(=O)CS2)c(OC)c1`, the activation was -0.156% (inactive).
In the case of `COc1ccc(C2C(C#N)=C(N)Oc3c2c(C)nn3-c2ccccc2)cc1` (stereo not given), the activation is reported as 8.46% (active).
`CN(Cc1ccccc1)C(=O)c1nc2ccc(-c3cn[nH]c3)cc2s1` was tested, and the activation was 5.86% (active).
In the case of `Cc1cc(=O)[nH]c(SCC(=O)Nc2ccc(C(N)=O)cc2)n1`, the activation is reported as -0.979% (inactive).
In the case of `C=CCNC(=O)C(=O)NCC1OCCCN1S(=O)(=O)c1ccccc1` (stereo not given), the activation is reported as 5.93% (active).
For `CCCCNC(=O)C1(c2ccc(OC)cc2)CCOCC1`, the activation was 7.05% (active).
`O=C(CN1C(=O)c2ccc([N+](=O)[O-])cc2C1=O)NC(c1ccccc1)c1ccccc1` was tested, and the activation was 0.498% (inactive).
`COc1ccc(N2CCN(C(CNS(=O)(=O)c3c(C)cc(C)cc3C)c3cccnc3)CC2)cc1` (stereo not given) was tested, and the activation was 0.0567% (inactive).
For `CCN(CC)c1nc(Nc2cc(OC)c(OC)c(OC)c2)nc(N2CCOCC2)n1`, the activation was 5.49% (active).
In the case of `O=[N+]([O-])c1ccc(-n2c(-c3ccccc3)nnc2-c2ccccc2)cc1`, the activation is reported as -0.192% (inactive).
With `CCOc1ccc(-c2ccc(SCC(=O)Nc3cc(C)on3)nn2)cc1` the activation was 1.58% (inactive).
In the case of `CCOC(=O)c1cccc(NC(=O)/C=C/c2ccccc2)c1`, the activation is reported as 5.45% (active).
In the case of `COc1ccc(S(=O)(=O)N(C)CC(=O)Nc2cccc(C(F)(F)F)c2)cc1OC`, the activation is reported as 1.26% (inactive).
With `O=C(COc1ccc(Br)cc1Cl)NCCO` the activation was 0.504% (inactive).
`COc1ccc(S(=O)(=O)N(C)CC(=O)NCc2ccccn2)cc1C` was tested, and the activation was 2.7% (inactive).
`CCN1C(=O)CC(C(=O)OC)C12CCN(Cc1ccc(OC)c(OC)c1)CC2` (stereo not given) was tested, and the activation was 2.97% (inactive).
For `O=C1CC(N2CCN(c3ccc(Cl)cc3)CC2)C(=O)N1c1ccc(Cl)c(Cl)c1` (stereo not given), the activation was -0.621% (inactive).
For `CCC(=O)N(CCC(Cc1ccccc1)c1ccc2c(c1)OCO2)Cc1ccc(OC(C)C)cc1` (stereo not given), the activation was 6.12% (active).
`CCc1cc2c(=O)c(-c3ccc4c(c3)OCCCO4)coc2cc1OC` was tested, and the activation was -0.907% (inactive).
With `COC(=O)c1ccccc1NC(=O)C1=CC(c2cccc(OC)c2)=NS(=O)(=O)N1C` the activation was 2.65% (inactive).
`CC1CCCC(NC(=O)CSc2cc(=O)n(C)c3ccc(Cl)cc23)C1C` (stereo not given) was tested, and the activation was 1.18% (inactive).
For `CCSc1c(O)cnn(-c2ccccc2)c1=O`, the activation was 0.94% (inactive).
With `COc1ccc(C(=O)NNC(=O)c2cccc(Cl)c2)cc1OC` the activation was 1.28% (inactive).
In the case of `CC(C)NCCOCCOc1ccc(I)cc1`, the activation is reported as 0.568% (inactive).
`NC(=O)c1ccc(Nc2nccn3c(-c4cccc(F)c4)cnc23)cc1` was tested, and the activation was -0.391% (inactive).
For `O=C1Cc2cc(S(=O)(=O)Nc3cccc(Cl)c3)cc3c2N1CCC3`, the activation was 5.26% (active).
For `CCCC(=O)NC(=S)Nc1ccc([N+](=O)[O-])cc1OC`, the activation was 0.167% (inactive).
In the case of `COCCNC(=O)c1cccc(-n2c(=S)[nH]c3cc(Cl)ccc3c2=O)c1`, the activation is reported as 1.05% (inactive).
`O=C(NCc1ccc(F)cc1)c1nn2c(C(F)(F)F)cc(-c3cccs3)nc2c1Cl` was tested, and the activation was 0.443% (inactive).
For `O=C(NNS(=O)(=O)c1ccc([N+](=O)[O-])cc1)Nc1cccc(C(F)(F)F)c1`, the activation was 0.535% (inactive).
In the case of `CCCN1C(=O)C(NS(=O)(=O)c2ccc(N)cc2)(C(F)(F)F)C(C(=O)OC)=C1C` (stereo not given), the activation is reported as 6.6% (active).
With `COc1ccc(-c2c(C)nn3c(NCCN(C)C)cc(C)nc23)cc1` the activation was 0.306% (inactive).
`Cc1cc(C(=O)N2CCOCC2)c2ccccc2n1` was tested, and the activation was -0.327% (inactive).
`Cc1[nH]c2ccccc2c1C(=O)CN1CCN(c2ccccc2)CC1` was tested, and the activation was -0.808% (inactive).
`CCn1c(C(CC(C)C)NC(=O)C2CC2)nc2cccnc21` (stereo not given) was tested, and the activation was -0.148% (inactive).
In the case of `COc1ccc(CN(N=Nc2nonc2C)c2nonc2C)cc1`, the activation is reported as -0.147% (inactive).
For `C=CCc1cccc(/C=N/NC(=O)CCC(=O)Nc2ccc(Br)cc2)c1O`, the activation was 7.12% (active).
For `Cc1cccc(N(C)C(=O)C2CCCN(S(=O)(=O)c3c(C)noc3C)C2)c1` (stereo not given), the activation was 0.213% (inactive).
`NC(=O)c1nc(-c2ccccc2)nc2c1[nH]c(=O)n2-c1ccc(F)cc1` was tested, and the activation was 0.0137% (inactive).
`O=C(CSc1ccc(F)cc1)Nc1ccccc1-c1nc2ccccc2s1` was tested, and the activation was -0.819% (inactive).
For `Nc1cccc(N=Cc2c(O)[nH]c(=S)[nH]c2=O)c1`, the activation was -0.879% (inactive).
For `CCC(=O)Nc1ccc(C(=O)c2ccccc2)cc1NC(=O)CC`, the activation was 0.269% (inactive).
`COc1cccc(/C=N/N=C2/NC(=O)CS2)c1O` was tested, and the activation was -1.32% (inactive).
`CCCOc1ccccc1C1CC(=O)C2=C(C1)Nc1ccccc1N(C(C)=O)C2c1ccc(OC)cc1` (stereo not given) was tested, and the activation was -0.237% (inactive).
`CCCCc1ccc(NC(=O)CSc2nnc(C)s2)cc1` was tested, and the activation was 0.0157% (inactive).
With `CCCCc1ccc(NC(=O)COC(=O)c2ccc([N+](=O)[O-])o2)cc1` the activation was -2.13% (inactive).
`CCn1c(COc2ccccc2)nnc1Sc1ccc([N+](=O)[O-])cc1C=O` was tested, and the activation was 8.41% (active).
`COc1cc(C2C3=C(CCCC3=O)NC3=C2C(=O)CCC3)cc(Cl)c1O` was tested, and the activation was 1.16% (inactive).
`Cc1cccc(Nc2nc(-c3ccc(I)cc3)cs2)c1` was tested, and the activation was -1.86% (inactive).
`COCCNc1nc2nonc2nc1N1CCC(N2C[C@@H](C)O[C@@H](C)C2)CC1` was tested, and the activation was -0.822% (inactive).

From PubChem BioAssay AID1508602 (The Scripps Research Institute Molecular Screening Center, 2020)
